What is called inhibition is the drop in the measured response relative to a control, in per cent.

In all, about 220,000 compounds went through this assay and about 2,000 (0.91%) were called active. Roughly 2% stayed inconclusive and do not appear here. No stated cut-off is given here; in the data, inconclusive means inhibition above about 80% without an active follow-up result; inactive means below that; test concentration not stated here. A selection follows. Entries with a potency or affinity are not part of this list.

A short description of the experiment: M. tuberculosis H37Rv growth inhibitors, H37Rv strain (AID 1626).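 Further: bacteria incubated seven days before Alamar blue readout; 0% = bacteria only wells and 100% = bacteria with antibiotic wells.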 The settings on record: active compounds read high, concentration not given here.
In the case of `CCCc1nc2c(sc3nc4c(cc32)COC(C)(C)C4)c(=O)n1CCN(C)C`, the inhibition was -6.58% (inactive).

Take `Cc1ccccc1Nc1c(-c2ccc(N3CCOCC3)cc2)nc2cnccn12`: the inhibition is -3.6% (inactive).

Take `CC[C@H](CO)Nc1nc(Nc2cccc(Cl)c2)c2ncn(C(C)C)c2n1`: the inhibition is 15.3% (inactive).

In the case of `CC(C)C[C@H](CO)Nc1nc(Nc2cccc(Cl)c2)c2ncn(C(C)C)c2n1`, the inhibition is 28.8% (inactive).

For the compound `CCN(CC)S(=O)(=O)c1cccc(C(=O)N[C@H](C(=O)NCc2ccc(Cl)cc2)C(C)C)c1`, the inhibition was 6.08% (inactive).

For `COc1cc(C(=O)NCC(C)C)c([N+](=O)[O-])cc1OC`, the inhibition is 3.27% (inactive).

As for `CCCOc1ccc(Br)cc1CSC(=N)N`, the inhibition was -1.31% (inactive).

Regarding `CCCCOc1ccc(Br)cc1CSC(=N)N`, the inhibition is 2.99% (inactive).

On to `O=C(Nc1nnc(C2=COCCO2)o1)c1ccc(S(=O)(=O)N2CCCCC2)cc1`, for which the inhibition was 78.6% (inactive).

Regarding `CCCC(=O)Nc1nnc(-c2ccc3c(c2)OCCO3)o1`, the inhibition was 57.4% (inactive).

On to `N#CCCN(CCC#N)S(=O)(=O)c1ccc(C(=O)Nc2nnc(C3=COCCO3)o2)cc1`, for which the inhibition was -6.19% (inactive).

In the case of `O=C(Nc1nnc(C2=COCCO2)o1)c1ccc(S(=O)(=O)N2CCCC2)cc1`, the inhibition is -3.71% (inactive).

Regarding `CCCCC(=O)Nc1nnc(C2=COCCO2)o1`, the inhibition is 2.42% (inactive).

Regarding `O=C(NCc1ccccc1)c1ccc2c(c1)OCCO2`, the inhibition was -7.22% (inactive).

Regarding `O=C(Nc1nnc(C2=COCCO2)o1)c1ccc(S(=O)(=O)N2CCOCC2)cc1`, the inhibition was 7.6% (inactive).

Regarding `CC(=O)Nc1nnc(C2=COCCO2)o1`, the inhibition is 0.04% (inactive).

In the case of `Cc1ccc(/C=N/NC(=O)c2cccnc2)s1`, the inhibition was -7.82% (inactive).

On to `O=C(Nc1ccc(F)cc1)c1ccc(S(=O)(=O)N2CCOCC2)o1`, for which the inhibition is -14.1% (inactive).

Take `COC(C[C@@H](O)C[C@@H](O)COCc1ccccc1)OC`: the inhibition is -11.1% (inactive).

With `Cn1c(SCC(=O)N2CCCc3ccccc32)nc2cccnc21`, the inhibition was 4.22% (inactive).

As to `O=C(Nc1nnc(-c2cccnc2)s1)c1cccs1`, the inhibition is -11.7% (inactive).

In the case of `CC(C)(Oc1ccc(Cl)cc1)C(=O)OCn1nnc2ccccc2c1=O`, the inhibition is 62.5% (inactive).

For `COc1ccc(-n2c(C)cc(C(=O)CCl)c2C)cc1`, the inhibition was -6.35% (inactive).

Take `CC(=O)c1c(C(C)=O)c(C)n(-c2cccc([N+](=O)[O-])c2)c1C`: the inhibition is -7.09% (inactive).

In the case of `Cc1cc(C)c(S(=O)(=O)N(C)CC(=O)NCc2ccccn2)c(C)c1`, the inhibition is -8.63% (inactive).

For the compound `CCn1ccnc1CN(C)Cc1cn(C)nc1-c1ccccc1F`, the inhibition is -1.63% (inactive).

As for `COc1cccc(/C=N/n2c(SC)nnc2-c2ccccc2)c1OC`, the inhibition was -6.45% (inactive).

In the case of `Cc1ccc(CN(C(=O)Cc2cccs2)C(C(=O)NC2CCCC2)c2ccncc2)cc1` (stereo unspecified), the inhibition was 7.49% (inactive).

In the case of `O=C(Nc1ccc(S(=O)(=O)Nc2ccc(Cl)cc2)cc1)C1CCCO1` (stereo unspecified), the inhibition is 5.71% (inactive).

For `O=C(NCc1ccc(Cl)cc1)c1ccc(CNc2c(N3CCOCC3)c(=O)c2=O)cc1`, the inhibition is 87.6% (inactive).

Consider `Cc1cc(C)cc(NC(=O)c2ccc(CNc3c(N4CCOCC4)c(=O)c3=O)cc2)c1`, for which the inhibition is 12.3% (inactive).

Consider `O=C(NCc1ccc(Cl)cc1)c1ccc(CNc2c(N3CCCC3)c(=O)c2=O)cc1`, for which the inhibition was 4.26% (inactive).

With `CC(=O)c1ccc(NC(=O)c2ccc(CNc3c(N4CCCC4)c(=O)c3=O)cc2)cc1`, the inhibition is 2.39% (inactive).

As for `COc1cc2c(cc1NC(=O)CSc1nnc(Cc3cccs3)n1Cc1ccco1)oc1ccccc12`, the inhibition was 7.99% (inactive).

On to `CC(C)c1ccc(NC(=O)Cn2cccc2C2=NC(c3ccccc3)CO2)cc1` (stereo unspecified), for which the inhibition is -2.83% (inactive).

`COc1ccc(C(CCN)Cc2ccccc2)cc1` (stereo unspecified): the inhibition was 1.28% (inactive).

On to `O=S1(=O)CCN(OCc2ccc(F)cc2Cl)CC1`, for which the inhibition is -5.47% (inactive).

As for `CCOc1cc(C)nc(Oc2ccc(=O)[nH]n2)n1`, the inhibition was -1.8% (inactive).

Regarding `Cc1ccc(-c2csc(=Nc3cccnc3)n2CCCN2CCCC2=O)cc1C`, the inhibition is 8.37% (inactive).

For the compound `c1ccc2c(c1)[nH]c1cnccc12`, the inhibition was -1.77% (inactive).

With `Cc1ccc(C)c2c1[nH]c1ccccc12`, the inhibition was -8.26% (inactive).

`CC(C)CCNC1=CC(=O)CC(c2ccccc2)C1` (stereo unspecified): the inhibition was -3.24% (inactive).

Turning to `CNCCOc1ccccc1OC(C)C`, the inhibition is 4.14% (inactive).

In the case of `O=C(O)c1ccc(C(=O)O)c(C(=O)c2ccccc2)c1`, the inhibition was 4.19% (inactive).

Take `Cc1nn(Cc2ccc(F)cc2Cl)c(C)c1[N+](=O)[O-]`: the inhibition is 5.81% (inactive).

Regarding `Cc1nc2ccccc2n1CCc1ccccc1`, the inhibition is -7.4% (inactive).

In the case of `Cn1c(-c2sc(=S)n(-c3ccccc3)c2N)nc2ccccc21`, the inhibition is -12.8% (inactive).

Turning to `N#Cc1c(N)n(CCc2ccc(F)cc2)c2nc3ccccc3nc12`, the inhibition was 7.97% (inactive).

Consider `CCOc1ccc(-n2c(N)c(-c3nc4ccccc4n3C)c3nc4ccccc4nc32)cc1`, for which the inhibition was 70.5% (inactive).

For the compound `CCN(CC)C(=O)C1=C(C)NC(=O)NC1c1ccccc1F` (stereo unspecified), the inhibition was -2.9% (inactive).

`COc1ccc(NC(=O)C(C)N2c3cccc4cccc(c34)S2(=O)=O)cc1OC` (stereo unspecified): the inhibition was -6.4% (inactive).

In the case of `CCC(=O)NC(=S)Nc1cccc(NC(=O)c2ccccc2Cl)c1`, the inhibition is 8.67% (inactive).

With `N#C/C(=C\c1ccc(C(=O)O)cc1)S(=O)(=O)c1cc(Br)ccc1Br`, the inhibition is 17% (inactive).

With `CCn1c(SCC(=O)O)nnc1-c1cccnc1`, the inhibition was -5.44% (inactive).

On to `CC1CN(c2ncnc3c2c(-c2ccccc2)cn3-c2ccc(F)cc2)CC(C)O1` (stereo unspecified), for which the inhibition is 8.16% (inactive).

On to `CN1Cc2c(N3CCOCC3)nc3sc(C(=O)c4ccccc4)c(N)c3c2CC1(C)C`, for which the inhibition is 8.23% (inactive).

`CCOC(=O)c1sc2nc(N3CCOCC3)c3c(c2c1N)CC(C)(C)N(C)C3`: the inhibition was -3.62% (inactive).

Turning to `Cc1ccccc1OCCNc1cc(N2CCN(CCO)CC2)ccc1[N+](=O)[O-]`, the inhibition is 27.5% (inactive).

With `O=C(NCc1ccccc1)c1nc2c(nnn2Cc2cccc(Cl)c2)c(=O)[nH]1`, the inhibition is -4.36% (inactive).

For the compound `COC(=O)C1CCN(C(=O)c2sc3nc(-c4ccc(F)cc4)cn3c2C)CC1`, the inhibition was 6.16% (inactive).

Consider `CCCC(=Nc1ccccc1OC)C1=C(O)CC(c2ccccc2)CC1=O` (stereo unspecified), for which the inhibition was 2.17% (inactive).

In the case of `CCC(=Nc1ccccc1OC)C1=C(O)CC(c2ccccc2)CC1=O` (stereo unspecified), the inhibition is 6.17% (inactive).

Turning to `CN(CC(=O)Nc1ccc(S(=O)(=O)N2CCCC2)cc1)CC(=O)Nc1cccc(F)c1`, the inhibition was 2.32% (inactive).

In the case of `O=C1CC(c2cccs2)Cc2nc(NCC3CCCO3)ncc21` (stereo unspecified), the inhibition is -8.23% (inactive).

For the compound `Cc1nc2ccccc2c(=O)n1NC(=O)/C=C/c1ccccc1Cl`, the inhibition was -8.45% (inactive).

Turning to `Cn1c(COc2ccccc2)nnc1SCC(=O)NNC(=O)C1CCCCC1`, the inhibition is -10.3% (inactive).

For `O=C(O)CSc1nnc(COc2cccc3ccccc23)n1Cc1ccccc1`, the inhibition is -1.72% (inactive).

With `COc1cccc(OCc2nnc(SCC(=O)OC3CCCCC3)n2C)c1`, the inhibition was 6.41% (inactive).

As to `CCn1c(COc2cccc3ccccc23)nnc1SCC(N)=O`, the inhibition was -13.4% (inactive).

In the case of `COc1cccc(C(c2nnnn2CS(=O)(=O)c2ccc(C)cc2)N2CCN(C)CC2)c1OC` (stereo unspecified), the inhibition was -6.9% (inactive).

As to `CN1CCN(CC#CC(C)(O)C2CC3C=CC2C3)CC1` (stereo unspecified), the inhibition was 8.02% (inactive).

With `CCN(c1ccccc1)S(=O)(=O)c1ccc(Cl)c(C(=O)OCC(=O)NC(=O)C(C)C)c1`, the inhibition is -9.03% (inactive).

In the case of `Cc1ccc(OC(=O)c2ccc3snnc3c2)cc1`, the inhibition is 68.6% (inactive).

`CC(C)(C)c1ccc(OC(=O)c2ccc3nsnc3c2)cc1`: the inhibition is 29.5% (inactive).

As for `COc1ccc2[nH]c(=O)c(CN(C(=O)c3cccnc3)c3ccccc3C)cc2c1`, the inhibition is -2.62% (inactive).

As for `O=C(Nc1ccc(NC(=O)c2ccccn2)cc1)C(=O)Nc1ccc2c(c1)OCCO2`, the inhibition is 1.18% (inactive).

In the case of `COC(=O)CSc1nc2c(c(-c3ccc(O)cc3)c1C#N)CCCC2`, the inhibition is -6.65% (inactive).

Regarding `COc1ccc(-c2c(C#N)c(SCC(N)=O)nc3c2CCCC3)cc1`, the inhibition is 2.47% (inactive).

Turning to `Cc1ccccc1NC(=O)CSc1nc2c(c(-c3ccco3)c1C#N)CCCC2`, the inhibition was -3.31% (inactive).

As to `COc1cccc(NC(=O)CSc2nc3c(c(-c4ccco4)c2C#N)CCCC3)c1`, the inhibition was -2.62% (inactive).

Turning to `Cc1ccc(-c2c(C#N)c(N)nc3c2CCCC3)o1`, the inhibition was -11.1% (inactive).

In the case of `COC(=O)CSc1nc(-c2ccc(C)cc2)c2c(c1C#N)CCCC2`, the inhibition is 72.2% (inactive).

Take `N#Cc1c(SCC(=O)O)nc(-c2ccccc2)c2c1CCCC2`: the inhibition is -9.5% (inactive).

On to `CCSc1nc2c(c(-c3ccc(C)o3)c1C#N)CCCC2`, for which the inhibition is 2.67% (inactive).

As to `O=C(O)c1ccc(-c2noc(-c3cccc(F)c3)n2)cc1`, the inhibition was -9.57% (inactive).

In the case of `COc1ccc2[nH]c(=O)c(CN(CCCN3CCOCC3)C(=O)NCc3ccccc3)cc2c1`, the inhibition was 6.13% (inactive).

As to `COc1cc(NC(=O)CSc2nnc(Cn3nnc4ccccc43)n2C)cc(OC)c1`, the inhibition was 3.53% (inactive).

As to `CCCCN(C)CCC(=O)Nc1ccc(OC)cc1OC`, the inhibition is -13.6% (inactive).

In the case of `Cc1ccccc1Nc1cc(C(=O)NCC2CCCO2)c2ccccc2n1` (stereo unspecified), the inhibition was 5.9% (inactive).

`CCOC(=O)N1CCN(C(=S)Nc2cccc(C)c2)CC1`: the inhibition was -4.85% (inactive).

For the compound `COc1ccc(C(=O)Nc2ccc(NC(=O)c3cccs3)cc2)cc1Cl`, the inhibition is -14.7% (inactive).

`CC(=O)Nc1ccc(C(=O)N/N=C/c2ccc(F)cc2)cc1`: the inhibition is 7.2% (inactive).

`Cc1ccsc1C(C(=O)NC1CCCCC1)N(C(=O)c1csnn1)C1CC1` (stereo unspecified): the inhibition was -8.93% (inactive).

In the case of `COC(=O)CSc1cnc2ccccc2n1`, the inhibition was -1.39% (inactive).

As for `COC(=O)CSc1nc(-c2ccccc2)nc2ccccc12`, the inhibition was 5.34% (inactive).

Regarding `Cc1ccc(-n2c(C)nn(CCOc3ccccc3)c2=O)cc1`, the inhibition is 6.33% (inactive).

Values taken from PubChem BioAssay AID1626 (SRMLSC, 2009).
